Test [1] is described as follows: qHTS assay to identify small molecule antagonists of the estrogen related receptor (ERR) signaling pathway from Tox21 library - cell viability counter screen (AID 1224834). Note: nearly all actives have a fitted effect of over 30% in size. The method in brief:
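CellTiter-Fluor fluorescence, read after 30 min at 37 C, measures viability of ERR cells. Cells plated at 2,000/well and incubated 6 h before pin-tool compound addition, then exposed 17.5 hours at 37 C.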
On the technique in general: In qHTS, concentration-response curves come from the screen itself.

For test [2], the target named is Luciferin 4-monooxygenase (Photinus pyralis) (UniProt P08659). The test is described as follows: qHTS assay to identify small molecule inhibitors of firefly luciferase (AID 1224835). Note: nearly all actives have a fitted effect of over 25% in size. In a few lines:
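Biochemical qHTS: compounds run as interplate titrations against purified firefly enzyme, with D-luciferin and ATP each at its KM concentration. Light output recorded by CCD imaging.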

Test [3] in a line: qHTS assay to identify small molecule agonists of the constitutive androstane receptor (CAR) signaling pathway - cell viability counter screen (AID 1224836). Note: nearly all actives have a fitted effect of over 45% in size. The method in brief:
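Multiplexed viability check: HepG2-CYP2B6-hCAR cells, 15-point compound dosing, 0.75 uM PK11195 final, 23 h at 37 C, CellTiter-Fluor fluorescence.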

Test [4] can be described thus: qHTS assay to identify small molecule antagonists of the constitutive androstane receptor (CAR) signaling pathway - cell viability counter screen (AID 1224837). Note: nearly all actives have a fitted effect of over 45% in size. The method in brief: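 Cytotoxicity counter-screen: CellTiter-Fluor fluorescence after 23 h compound exposure (15-point qHTS) in double-stable HepG2-CYP2B6-hCAR cells, with 50 nM CITCO added.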
The target in test [5] is Nuclear receptor subfamily 1 group I member 3 (Homo sapiens) (UniProt Q14994). The test is described as follows: qHTS assay to identify small molecule antagonists of the constitutive androstane receptor (CAR) signaling pathway (AID 1224838).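 Note: HepG2 cells stably expressing hCAR with CYP2B6 luciferase reporter stimulated by CITCO; nearly all actives have a fitted effect of over 40% in size.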 In a few lines:
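Antagonism measured as luciferase signal (ONE-Glo, 30 min, room temperature) in CAR-stimulated cells: HepG2-CYP2B6-hCAR double-stable line exposed 24 hr at 37 C to compound in a 15-point series plus 50 nM CITCO.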

For test [6] the target is unchanged. The test can be described thus: qHTS assay to identify small molecule agonists of the constitutive androstane receptor (CAR) signaling pathway (AID 1224839).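 Note: HepG2 cells stably carrying human CAR and a CYP2B6 luciferase reporter; nearly all actives have a fitted effect of over 15% in size.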 The method in brief:
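Using human hepatoma HepG2 cells engineered with hCAR and a CYP2B6-2.2kb reporter, 15-concentration compound series were incubated 24 h alongside PK11195 at 0.75 uM final, with luminescence quantified afterwards.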

A short description of test [7]: qHTS assay to identify small molecule antagonists of the estrogen related receptor signaling pathway with the pleiotropic PPARgamma coactivator (PGC) from Tox21 10K library - cell viability counter screen (AID 1224840; active = well fitted cell-killing curve with a large enough effect in the repeat runs, not every such curve was filed as active; note: nearly all actives have a fitted effect of over 40% in size). In a few lines: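 Counter-screen for cytotoxicity: after 17.5 h compound exposure at 37 C, CellTiter-Fluor reagent added to PGC/ERR cells for 30 min and fluorescence read. Cells were seeded at 2,000 per well 6 h before dosing.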

A short description of test [8]: qHTS assay to identify small molecule antagonists of the estrogen related receptor signaling pathway with the pleiotropic PPARgamma coactivator (PGC) from Tox21 10K library (AID 1224841; call rule not given here; note: actives are mostly falling curves and most rising ones were filed inactive; nearly all actives have a fitted effect of over 50% in size; note: potency is the fitted concentration of half-maximal effect). In a few lines:
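Luminescence (One-Glo, 30 min at room temperature) after 18 h compound treatment at 37 C of PGC/ERR reporter cells plated at 2,000 cells/well and settled 6 h beforehand.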

A short description of test [9]: qHTS assay to identify small molecule agonists of the estrogen related receptor signaling pathway with the pleiotropic PPARgamma coactivator (PGC) from Tox21 10K library (AID 1224842). Note: nearly all actives have a fitted effect of over 15% in size. Note: potency is the fitted concentration of half-maximal effect. In a few lines:
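PGC/ERR reporter cell line, 2,000 cells per well, incubated 6 h at 37 C before 23 nL compound in DMSO was added. After 18 h at 37 C, One-Glo luminescence read following 30 min at room temperature.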

In test [10] the target is Thyrotropin receptor (Homo sapiens) (UniProt P16473). The test is described as follows: qHTS assay to identify small molecule agonists of the thyroid stimulating hormone receptor (TSHR) signaling pathway (AID 1224843; calls by dose curve; note: nearly all actives have a fitted effect of over 45% in size). The method in brief: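 HEK293/TSHR, 800 cells/well; cpd 30 min RT; add cAMP-d2 + anti-cAMP-cryptate, 1 h RT; fluorescence read on plate reader. 15-pt titration, n=3.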

Test [11] is described as follows: qHTS assay to identify small molecule agonists of the hypoxia (HIF-1) signaling pathway - cell viability counter screen (AID 1224844; calls by dose curve; note: nearly all actives have a fitted effect of over 50% in size). In a few lines: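 Cytotoxicity measured by CellTiter-Glo ATP luminescence in the wells also read for beta-lactamase signal. Cells were HRE-bla ME-180 (2,000/well, 0.5% dialyzed FBS), exposed to compounds for 17 h at 37C.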
Test [12] can be described thus: qHTS assay to identify small molecule agonists of H2AX (AID 1224845; active = well fitted activation curve with a large enough effect in the signal ratio in the repeat runs, not every such curve was filed as active; the % refers to the signal ratio; note: potency is the fitted concentration of half-maximal effect). The method in brief:
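Wild-type CHO-K1 cells, plated overnight, exposed 3hr at 37C to 15 concentrations (0.76% DMSO final). Lysed, then HTRF anti-pH2AX (S139) cryptate and anti-H2AX-d2 antibodies, 24 hr room temperature; 665/620 nm emission read.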

Test [13] in a line: qHTS assay to identify small molecule agonists of the hypoxia (HIF-1) signaling pathway (AID 1224846; active = well fitted activation curve with a large enough effect in the signal ratio in the repeat runs, not every such curve was filed as active; the % refers to the signal ratio). The method in brief:
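Compounds added to ME-180 cells carrying hypoxia-response-element beta-lactamase reporter (0.5% dialyzed FBS, 5 h preplating), 17 h at 37C; agonist activity detected by CCF4-AM B/G FRET read-out.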

Test [14] is described as follows: qHTS assay to identify small molecule agonists of H2AX - cell viability counter screen (AID 1224847; calls by dose curve; note: top concentration of the series differs between compounds; nearly all actives have a fitted effect of over 30% in size). The method in brief: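 After overnight plating of 1000 CHO-K1 cells per well, a 15-concentration compound series was applied for 3 hr at 37C. Luminescence from CellTiter-Glo, read following 30 min at room temperature, reflected cell viability.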
A short description of test [15]: qHTS assay to identify small molecule antagonists of the estrogen related receptor (ERR) signaling pathway from Tox21 library (AID 1224848). Note: nearly all actives have a fitted effect of over 50% in size. Note: potency is the fitted concentration of half-maximal effect. The method in brief:
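Compounds dissolved in DMSO are pin-transferred onto ERR reporter cells (2,000 per well) that have settled for 6 h at 37 C. Plates then incubate 18 h at 37 C before ONE-Glo luciferase reagent and a luminescence read 30 min later.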

Test [16] in a line: qHTS assay to identify small molecule agonists of the estrogen related receptor (ERR) signaling pathway from Tox21 library (AID 1224849; calls by dose curve; note: nearly all actives have a fitted effect of over 15% in size). Conditions: ERR reporter cell line, ONE-Glo luciferase, 18 h; at 92.4 µM (top of the series) unless noted. In a few lines:
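Luminescent agonist read-out (One-Glo, 30-minute room-temperature incubation) following 18-hour compound treatment at 37 C of the ERR cell line, which had been plated 6 hours before dosing.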

The nature of test [17]: qHTS RealTime-Glo MT Cell Viability Assay in HepG2 cells - 24 hour (AID 1224867). Note: nearly all actives have a fitted effect of over 50% in size. The method in brief:
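Luminescence read-out: viable HepG2 cells reduce a prosubstrate to a NanoLuc substrate, giving a signal proportional to live cell number. Reads taken at 0, 8, 16, 24, 32 and 40 h of compound exposure at 37 C.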

Test [18] in a line: qHTS RealTime-Glo MT Cell Viability Assay in HEK293 cells - 32 hour (AID 1224868). In a few lines:
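Nonlytic real-time viability readout: viable cells convert prosubstrate to NanoLuc substrate, giving luminescence proportional to live cell number. HEK293, 600 cells/well, compound added after 5 h, continuous culture at 37 C.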

Test [19] in a line: A CellTox Green Cytotoxicity Assay to monitor cytotoxicity in HEK293 cells - 0 hour (AID 1224869). Note: nearly all actives have a fitted effect of over 50% in size. Note: potency is the fitted concentration of half-maximal effect. The method in brief: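 Fluorescence from a DNA-binding dye excluded by viable cells was measured repeatedly in the same HEK293 wells (600 cells/well) during continuous compound exposure at 37 C. Each assay gives one read point: 0, 8, 16, 24, 32 or 40 h.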
A short description of test [20]: qHTS assay to identify small molecule agonists of the estrogen related receptor signaling pathway with the pleiotropic PPARgamma coactivator (PGC) (AID 1224823). In a few lines: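 Luminescence readout (One-Glo, 30 min RT) from PGC/ERR cell line treated 18 h at 37 C with pin-tool-delivered DMSO compound solutions; cells plated 6 h before dosing. Quantitative HTS format.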

Molecules are shown by their SMILES. Values without a mark were called inactive. Results filed as inconclusive are left out. Activity calls are given as the source filed them. Unless noted, calls come from the whole dose curve; as a rule, active = well fitted curve in the direction sought with a large enough effect in the repeat runs; inconclusive = weak or mixed curves; inactive = no such curve, though single readings can be large; an effect the other way counts as inactive or inconclusive.
% is set by controls: 0 for no effect and ±100 for the full control effect.

Luciferin 4-monooxygenase (Photinus pyralis), sequence (P08659 whole entry, looked up): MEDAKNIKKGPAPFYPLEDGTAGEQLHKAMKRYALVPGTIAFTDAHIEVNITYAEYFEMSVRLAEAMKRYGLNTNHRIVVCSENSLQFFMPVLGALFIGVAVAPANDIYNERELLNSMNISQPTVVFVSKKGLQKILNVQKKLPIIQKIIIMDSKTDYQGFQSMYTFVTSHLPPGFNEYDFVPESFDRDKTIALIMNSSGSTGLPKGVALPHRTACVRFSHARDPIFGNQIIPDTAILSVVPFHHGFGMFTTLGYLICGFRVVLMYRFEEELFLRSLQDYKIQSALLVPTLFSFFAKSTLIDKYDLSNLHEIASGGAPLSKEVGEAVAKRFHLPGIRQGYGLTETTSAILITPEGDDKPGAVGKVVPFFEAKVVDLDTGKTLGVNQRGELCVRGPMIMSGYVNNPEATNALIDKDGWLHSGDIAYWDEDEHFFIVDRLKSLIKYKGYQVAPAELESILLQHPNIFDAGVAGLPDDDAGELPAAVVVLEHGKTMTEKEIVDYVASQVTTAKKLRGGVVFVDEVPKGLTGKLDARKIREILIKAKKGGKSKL
Thyrotropin receptor (Homo sapiens), sequence (P16473 whole entry, looked up): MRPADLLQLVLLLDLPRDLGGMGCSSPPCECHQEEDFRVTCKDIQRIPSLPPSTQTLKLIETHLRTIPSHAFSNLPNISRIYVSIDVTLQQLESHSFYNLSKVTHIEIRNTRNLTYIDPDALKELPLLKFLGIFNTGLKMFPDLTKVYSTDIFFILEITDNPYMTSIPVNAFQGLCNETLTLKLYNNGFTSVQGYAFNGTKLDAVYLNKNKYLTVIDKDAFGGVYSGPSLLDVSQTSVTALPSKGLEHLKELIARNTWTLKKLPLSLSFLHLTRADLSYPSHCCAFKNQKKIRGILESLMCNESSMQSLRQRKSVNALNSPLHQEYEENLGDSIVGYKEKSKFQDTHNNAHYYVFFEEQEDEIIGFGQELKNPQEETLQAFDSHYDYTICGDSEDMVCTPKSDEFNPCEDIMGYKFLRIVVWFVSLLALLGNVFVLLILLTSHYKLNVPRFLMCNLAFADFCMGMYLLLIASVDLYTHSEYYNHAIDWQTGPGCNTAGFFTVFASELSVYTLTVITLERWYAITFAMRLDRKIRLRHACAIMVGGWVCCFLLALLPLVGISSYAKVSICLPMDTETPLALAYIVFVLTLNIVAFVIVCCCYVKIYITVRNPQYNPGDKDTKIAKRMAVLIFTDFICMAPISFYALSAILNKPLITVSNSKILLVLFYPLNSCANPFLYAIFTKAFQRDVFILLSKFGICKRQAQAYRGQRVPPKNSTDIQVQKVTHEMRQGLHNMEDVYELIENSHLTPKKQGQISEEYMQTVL
Nuclear receptor subfamily 1 group I member 3 (Homo sapiens), sequence (Q14994 whole entry, looked up): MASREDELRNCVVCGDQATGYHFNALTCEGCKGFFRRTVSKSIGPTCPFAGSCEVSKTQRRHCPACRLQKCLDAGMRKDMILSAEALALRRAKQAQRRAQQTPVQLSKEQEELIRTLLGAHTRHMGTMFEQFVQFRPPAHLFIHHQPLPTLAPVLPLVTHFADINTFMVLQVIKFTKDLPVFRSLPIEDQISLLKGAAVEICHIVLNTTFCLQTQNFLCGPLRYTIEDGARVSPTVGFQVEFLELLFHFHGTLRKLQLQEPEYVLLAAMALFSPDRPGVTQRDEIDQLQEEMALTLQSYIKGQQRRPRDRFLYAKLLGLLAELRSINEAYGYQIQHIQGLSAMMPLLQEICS

With `C[Si]1(C)O[Si](C)(C)O[Si](C)(C)O1`, the Potency result in test [1], in [2], in [3], in [4], in [5] and in test [6] was “inactive” throughout. Further, the Potency entry in test [7], in [8], in test [9], in [10], in test [11] and in test [12] was “inactive” throughout. Also, the Potency result in [14], in [15], in [17], in test [18] and in [19] was “inactive” in each case. For the same compound, the call in test [13] was inactive. In addition, the activity change, positive = activation in [16] is -9.67%.

Turning to `COc1cc2c(cc1OC)-c1cc(=Nc3c(C)cc(C)cc3C)n(C)c(=O)n1CC2`, the Potency entry in [20], in test [2], in test [3], in test [4], in [5] and in test [7] was “inactive” each time. The Potency result in [8], in test [11], in test [12], in test [14], in test [17] and in test [19] was “inactive” in each case. For the same compound, the Potency in test [9] and in test [15] was 13.3 µM (active) each time. The compound was classed as inactive in test [13]. Also, in test [16], the activity change, positive = activation is -48.8% [at 42.5 µM].

In the case of `CN1C(=O)CC(C)(c2ccccc2)C1=O` (stereo unspecified), the Potency entry in test [1], in test [2], in [3], in [4], in [5] and in test [6] was “inactive” throughout. Further, the Potency result in [7], in [8], in test [10], in test [11], in test [12] and in [14] was “inactive” each time. Further, the Potency entry in test [15], in test [17], in test [18] and in test [19] was “inactive” throughout. The activity change, positive = activation in [16] is 2.7% [at 42.5 µM].

Consider `C1COCO1`, for which the Potency entry in test [1], in [2], in test [3], in test [4], in test [5] and in test [6] was “inactive” in each case. The Potency result in [7], in [8], in test [10], in test [11], in test [12] and in [14] was “inactive” throughout. In addition, the Potency entry in [15], in test [17], in [18] and in [19] was “inactive” in each case. In addition, in test [13], the call was inactive. The activity change, positive = activation in test [16] is -2.3%.

Regarding `COCCOC(=O)C1=C(C)NC(C)=C(C(=O)OC/C=C/c2ccccc2)C1c1cccc([N+](=O)[O-])c1` (stereo unspecified), the Potency result in test [20], in test [2], in [3], in test [5], in [11] and in [12] was “inactive” in each case. Also, in test [19], the Potency entry is “inactive”. For the same compound, the Potency was 23.7 µM (active) in test [8] and 7.5 µM (active) in test [15]. In [16], the activity change, positive = activation is -61.8% [at 42.5 µM].

Consider `c1cnc2c(n1)CCCC2`, for which the Potency result in test [1], in [2], in test [3], in test [4], in [5] and in [6] was “inactive” in each case. The Potency result in [7], in [8], in test [9], in test [10], in test [11] and in [12] was “inactive” in each case. In addition, the Potency entry in test [15], in test [17] and in test [18] was “inactive” throughout. Also, in test [13], the result was inactive. The Potency in test [19] was 43.6 µM (active).

Consider `CC1(C)C2=CCCC(C)(C)[C@]23CC[C@H]1C3`, for which the Potency result in test [1], in test [2], in [3], in test [4], in test [5] and in [6] was “inactive” throughout. Also, the Potency entry in test [7], in [11], in test [12], in test [14], in [17] and in test [18] was “inactive” throughout. The Potency entry in [19] was “inactive”. Also, the call in test [13] was inactive.

Consider `CCCCCC=CCC=CCCCCCCCC(=O)OCC`, for which the Potency result in test [1], in [2], in test [3], in [4], in [5] and in test [6] was “inactive” each time. In addition, the Potency entry in test [7], in test [10], in [11], in [14], in test [17] and in test [18] was “inactive” in each case. The Potency result in [19] was “inactive”. The Potency in [12] is 55.2 µM (active). The call in test [13] was inactive.
